Screening results as filed in PubChem BioAssay.
A selection: hits, their analogues and other compounds. The true share with any hit is near 2.1%.
FUS yeast rescue: suppressors of FUS proteinopathy in yeast | S. cerevisiae FUS-expressing, growth rescue, OD600, 24 h | Potency, µM (doses to about 76.6 µM), most hits filed as activators | hit rate 0.24% among 390,000 | AID 1347120;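 also: plate controls were DMSO vehicle for no effect and reference control for full effect; nearly all actives have a fitted effect of over 55% in size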
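Compound concentration series was pinned onto galactose-induced FUS-expressing yeast seeded at OD 0.005. Plates sat 24hr at 30C; absorbance at 600 nm gave growth. DMSO served as background control.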
Abeta rescue: compounds reversing amyloid beta toxicity in yeast; Potency, µM (titrated, usually from 46.1 µM), hits mostly activators; yeast expressing A-beta42, growth rescue, OD600, 48 h; response scale: 0% DMSO, 100% iron-clioquinol control; hit rate 0.063% among 410,000; also: nearly all actives have a fitted effect of over 55% in size
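Yeast growth medium received pinned compounds, then yeast cells expressing toxic A-beta were added; plates incubated at 30 C for 48 hr. Growth read as absorbance at 600 nm, normalized to DMSO and equimolar FeCl3 plus clioquinol controls.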
TDP-43 yeast inh: inhibitors of TDP-43 toxicity in yeast. hit rate 1.8% among 410,000. Potency, µM (titrated, usually from 46.1 µM), for the others: at the highest dose growth rescue (activation), most hits filed as activators. TDP-43 expressing yeast growth rescue, BacTiter-Glo, 24 h; also: % of control where 0% means no effect; nearly all actives have a fitted effect of over 50% in size
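Yeast expressing TDP-43 (pregrown in raffinose, seeded at OD600=0.02 in galactose medium) exposed to compounds 24 hr at 30 deg C. Growth read by BacTiter-Glo luminescence; rescue of toxicity appears as increased signal.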
aSyn yeast inh: alpha-synuclein toxicity inhibition in yeast. hit rate 0.14% among 370,000. Yeast expressing alpha-synuclein, growth rescue, BacTiter-Glo, 24 h. Potency, µM (titrated, usually from 46.1 µM), inactives show at the highest dose growth rescue (activation), usual class: activators. AID 652106; also: % of control where 0% means no effect; nearly all actives have a fitted effect of over 65% in size
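Screening used galactose-induced yeast with toxic alpha-synuclein levels, exposed to compound for 24 hr at 30 deg C. Cell growth, read with BacTiter-Glo luminescence, gave the measured signal.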
An asterisk follows results filed as active; i = inactive; u = inconclusive; x = not tested or not shown; [ ] = dose if it differs, or a comment. Calls follow the shape of the dose curve; as a rule, active = well fitted curve in the direction sought with a large enough effect; inconclusive = small, poorly fitted or top-dose-only effect, or another doubt; inactive = no such curve, though single readings can be large; an effect the other way counts as inactive or inconclusive. Potency is read from the fitted curve at half-maximal effect.

SMILES	FUS yeast rescue	Abeta rescue	TDP-43 yeast inh	aSyn yeast inh
O=C1c2ccccc2C(=O)c2c1cccc2-n1nnc2ccccc21	i	i	-14%	2%
O=S(=O)(CCN1CCSCC1)c1ccc(Cl)cc1	i	i	-7%	4%
N/C(=N\OC(=O)CC1CCCCC1)c1ccncc1	i	i	14%	-1%
O/N=C/c1ccc(OCc2ccccc2)c(Cl)c1	i	i	22µM*	-5%
c1ccc(CC2CCN(c3ncnc4sccc34)CC2)cc1	i	i	13µM*	-1%
CCOC(=O)c1nc2sc(C)c(C)c2c(=O)[nH]1	i	i	-19%	1%
Nc1cc(-c2cccc(Br)c2)nn1Cc1ccccc1	x	i	u	13%
CCc1ccc(-c2cc(C)no2)cc1S(=O)(=O)NCCc1ccccc1	i	i	13µM*	22%
OCCNc1nnc(-c2ccccc2)c(-c2ccccc2)n1	i	i	2%	-11%
Cc1csc(NC(=O)c2ccc(COc3ccccc3)o2)n1	i	i	22µM*	0%
CC(C)(C)NC(=O)NC(=O)COc1ccc(Br)cc1Br	i	i	28µM*	9%
CC(=O)/C=C1\OCc2ccccc21	i	i	8%	0%
COc1cc(F)c(C2=CC(=O)C[C@H](c3ccc(Cl)cc3)C2)cc1F	i	i	u	0%
CC1CC1c1ccc(/C=C(\C#N)C(=O)Nc2ccccc2Cl)o1 (stereo unspecified)	x	i	11µM*	17%
O=C(NCc1cccnc1)C1CC(c2cccc(Br)c2)=NO1 (stereo unspecified)	i	i	6%	1%
CSc1ccccc1NC(=O)COC(=O)/C=C/c1ccco1	i	i	5µM*	1%
COc1ccc(C2=NN(C(C)=O)CC2c2cccc([N+](=O)[O-])c2)cc1 (stereo unspecified)	i	x	11µM*	11%
CCc1nc2ccc(C(=O)Nc3cccc(OC)c3)cn2c1N(C)CCCc1ccccc1	u	i	35µM*	-34%
C#Cc1ccc(NC(=O)C2(C)CCN2C(=O)Cc2ccc(C(C)C)cc2)cc1 (stereo unspecified)	i	i	35µM*	13%
COc1ccc(C(=S)N2CCN(c3ccccc3Cl)CC2)cc1OC	i	i	11µM*	5%
O=C(NCCc1csc(-c2ccccc2)n1)c1c(F)cccc1F	i	i	20µM*	-9%
COc1cc(NC(=O)c2cnc(N)s2)cc(C(=O)Nc2cccc(C(F)(F)F)c2)c1	u	i	u	-9%
O=C1CC(N2CCCC2)=NC(=O)N1c1ccc(Br)cc1	i	x	x	x
CC(=O)/C=C1\OCc2cc(OCc3ccccc3)ccc21	i	i	10µM*	3%
O=C(CCS(=O)(=O)c1nc(-c2ccc3c(c2)OCO3)cc(C(F)(F)F)n1)Nc1ccccc1F	i	i	22µM*	x
SMILES	FUS yeast rescue	Abeta rescue	TDP-43 yeast inh	aSyn yeast inh
COC(=O)Cn1c(C)nc2ccccc21	i	i	-9%	2%
CCCCN=C1NN=C(c2ccc(C)c(C)c2)CS1	i	i	14µM*	-3%
CCCCC(=O)NNC(=S)NC(=O)c1ccc([N+](=O)[O-])cc1	i	u	20µM*	32µM*
CC(Oc1cccnc1[N+](=O)[O-])C(=O)Nc1cccc(Cl)c1 (stereo unspecified)	i	i	16µM*	-1%
O=[N+]([O-])c1ccccc1/C=N/n1c(C2CCCCC2)n[nH]c1=S	i	i	32µM*	3%
CCOC(=O)c1nnn2c1nc(N1CCOCC1)c1ccccc12	i	i	2%	-1%
COc1cc(NC(=S)N2CCN(Cc3ccccc3)CC2)cc(OC)c1	i	i	-17%	3%
Cc1ccc(OCc2nc3ccccc3n2C(C)C(=O)Nc2c(C)cccc2C)cc1 (stereo unspecified)	i	i	25µM*	14%
C#CCOCCOCCOCCNc1nc(N2CCN(C(=O)CCCCCCCCCCNC(=O)[C@@H](CCSC)n3cc(CCO)nn3)CC2)nc(N2CCN(C(=O)CCCCCCCCCCNC(=O)[C@H](CCC(=O)O)n3cc(CCCCCN)nn3)CC2)n1	11µM*	i	19%	-21%
Cc1ccc(N2CCN(C(=O)c3c(C)oc4nc(C)nc(N5CCCC5)c34)CC2)c(C)c1	i	i	25µM*	x
Cc1ccc(-c2cc(=O)[nH][nH]2)c(C)c1	i	i	-4%	-8%
Cc1ccc(C(=O)Oc2ccc(Cl)c3cccnc23)cc1[N+](=O)[O-]	x	i	u	-48%
O=C(CCCSc1ccccc1)Nc1nc(-c2ccco2)c(-c2ccco2)s1	i	i	19%	1%
COC(=O)c1cc(N=Nc2c(C)[nH]c3ccccc23)cc(C(=O)OC)c1	i	i	0%	1%
Cc1cccc(/C(N)=N/OC(=O)c2ccc(Br)o2)c1	x	i	4.5µM*	-36%
C=Cc1ccc(Cn2c(C(=O)O)c(CNCc3ccccc3)c3ccc(C)cc32)cc1	u	i	-3%	-37%
COCCNCCCCOc1ccc(C)cc1[N+](=O)[O-]	i	i	10%	-6%
COc1ccc(-c2ccc(/C=N/NC(=O)Cc3nnc(N)s3)o2)cc1Cl	i	i	14%	6%
CC1CCN(C(=O)CSCC(=O)Nc2nc(-c3cccs3)cs2)CC1	u	i	35µM*	-16%
Cc1ccc2nc(-c3ccc(NS(=O)(=O)c4ccc(F)c(F)c4)cc3)sc2c1	i	i	25µM*	-27%
Cc1cccc(Nc2nc(N)c([N+](=O)[O-])c(N3CCC(C)CC3)n2)c1	i	i	25µM*	5%
COC(=O)c1ccccc1NC(=O)CCS(=O)(=O)c1nc(-c2ccc3c(c2)OCO3)cc(C(F)(F)F)n1	i	i	0%	x
O=Cc1c(Sc2ccccc2)nc2ccccn2c1=O	i	i	13µM*	18%
CCn1c2ccccc2c2cc(/C=N/NC(=O)c3ccccc3)ccc21	u	i	11µM*	5%
Clc1cccc(Cc2c(-c3cccc(Cl)c3)nc3c4ccccc4ccn23)c1	i	i	17%	-7%
CCCn1c(SCC(O)c2cccc(OC)c2)nc2ccccc21 (stereo unspecified)	i	i	u	x
O=C1[C@@H]2C(c3ccccc3Cl)=NO[C@@H]2C(=O)N1Cc1ccccc1	i	u	14µM*	2%
COc1ccc(N/C=C(\C#N)S(=O)(=O)c2ccc(Cl)cc2)c(OC)c1	i	i	4%	-6%
COc1ccccc1-c1sc2cc3c(cc2c1C#CCO)OCO3	u	i	22µM*	0%
